Measurements from PubChem BioAssay (NCATS).
Where “and” joins values, the source holds several entries; their conditions need not be identical. Identical values can stand only once. Records with an inconclusive call do not appear. Entries that show only a call come without a potency. A number with no mark means an inactive call. Calls of active or inactive are those of the source. The call rests on the fitted dose curve; in most records, active means well fitted curve in the direction sought with a large enough effect; inconclusive means small, poorly fitted or top-dose-only effect, or another doubt; inactive means no such curve, though single readings can be large; an effect the other way counts as inactive or inconclusive.

Tests used:
[1] = molecular target: Cellular tumor antigen p53 (Homo sapiens) (UniProt P04637); test: Primary qHTS for small molecule compounds that upregulate eGFP-tagged delta133p53alpha (in N-terminal) cells. (AID 2060322); conditions: NCI-H358 eGFP-delta133p53alpha fluorescence, 24 h; activation: stronger effect = higher value; further: nearly all actives have a fitted effect of over 75% in size; further: potency means the concentration at half of the fitted maximal effect; on activation: series mostly up to about 56 µM
Cellular tumor antigen p53 (Homo sapiens), sequence (P04637 whole entry, looked up): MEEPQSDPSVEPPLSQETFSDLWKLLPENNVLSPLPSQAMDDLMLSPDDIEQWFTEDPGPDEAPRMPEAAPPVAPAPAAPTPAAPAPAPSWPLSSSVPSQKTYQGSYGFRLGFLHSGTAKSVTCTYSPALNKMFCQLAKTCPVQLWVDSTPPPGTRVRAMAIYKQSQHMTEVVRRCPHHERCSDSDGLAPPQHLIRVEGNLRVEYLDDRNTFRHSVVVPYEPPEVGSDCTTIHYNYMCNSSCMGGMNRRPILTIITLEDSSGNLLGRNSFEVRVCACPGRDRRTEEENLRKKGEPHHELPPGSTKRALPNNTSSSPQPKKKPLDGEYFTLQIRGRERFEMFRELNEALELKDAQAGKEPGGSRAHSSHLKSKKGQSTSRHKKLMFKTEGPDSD
Summary of the method: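 NCI-H358 cells pre-induced 24 h with 10 ng/ml doxycycline to express N-terminal eGFP-delta133p53alpha, then dosed 24 h at 37C without doxycycline; fixed, Hoechst-stained, GFP intensity by laser scanning cytometry, normalized to DMSO (0%) and 57.5 uM 5-azacytidine (100%).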

[2] = molecular target: Aldehyde dehydrogenase, mitochondrial (Homo sapiens) (UniProt P05091); test: qHTS for Inhibitors of the Aldehyde Dehydrogenase Family (ALDH2) Primary screen (AID 2061308); further: nearly all actives have a fitted effect of over 55% in size
[3] = molecular target: Retinaldehyde dehydrogenase 3 (Homo sapiens) (UniProt P47895); test: qHTS for Inhibitors of the Aldehyde Dehydrogenase Family (ALDH1A3) Primary screen (AID 2061315)

SMILES | activation [1] | Potency [2] | Potency [3] | Potency [1]
COc1cc(O)cc(OC2OC(CO)C(O)C(O)C2O)c1 (centres undefined) | 21.4% | inactive | inactive | –
C=C1CC[C@@H](O)[C@]2(C)C[C@H]3OC(=O)C(=C)[C@H]3CC12 (some centres undefined) | – | inactive | inactive | 21.3 µM (active)
CN1CCc2cc(Cl)c(O)cc2[C@@H](c2cccc3c2OCC3)C1 | -1.67% | inactive | inactive | –
CC(C)(O)c1ccc2c(c1)C(O)CC1C(C)(C(=O)O)CCCC21C (centres undefined) | 5.34% | inactive | inactive | –
COC1CC(=O)C23C(=O)NC(CC(C)C)C2C(C)C(C)=CC3/C=C(\C)CCCC1O (centres undefined) | 16.8% | inactive | inactive | –
C=CCc1ccc(OC(C)Cc2ccc(OC)c(OC)c2)c(OC)c1 (centres undefined) | -15.2% | inactive | inactive | –
C[C@@H]1O[C@@H](O[C@H]2[C@@H]3C=CO[C@@H](O[C@@H]4O[C@H](CO)[C@@H](O)[C@H](O)[C@H]4O)[C@@H]3[C@@]3(CO)O[C@@H]23)[C@H](O)[C@H](OC(=O)/C=C/c2ccccc2)[C@H]1O | 0.763% | inactive | inactive | –
C=C(C)C1CCC2(C(=O)O[C@@H]3O[C@H](CO[C@@H]4O[C@H](CO)[C@@H](O)[C@H](O)[C@H]4O)[C@@H](O)[C@H](O[C@@H]4O[C@@H](C)[C@H](O)[C@@H](O)[C@H]4O)[C@H]3O)CCC3(C(=O)O)C(CCC4C5(C)CCC(O)C(C)(C)C5CCC43C)C12 (some centres undefined) | -13.7% | inactive | inactive | –
C=CC1(C)CC(O)C2(CCC3C(C)(C(=O)O)CCCC3(C)C2=O)C1 (centres undefined) | -2.29% | inactive | inactive | –
C=C[C@H]1[C@H](O[C@@H]2O[C@H](CO)[C@@H](O)[C@H](O)[C@H]2O)OC=C(C(=O)OC)[C@H]1C[C@@H]1N[C@H](C(=O)O)Cc2c1[nH]c1ccccc21 | -4.58% | inactive | inactive | –
CC1(C=O)CC[C@]2(C(=O)O[C@@H]3O[C@H](CO)[C@@H](O)[C@H](O)[C@H]3O)CC[C@]3(C)C(=CCC4[C@@]5(C)C[C@H](O)[C@H](O[C@@H]6OC[C@@H](O)[C@H](O)[C@H]6O)[C@@](C)(CO)C5CC[C@]43C)C2C1 (some centres undefined) | 6.87% | inactive | inactive | –
C[C@H]1[C@H](C)CC[C@]2(C(=O)O)CC[C@]3(C)C(=CCC4[C@@]5(C)C[C@@H](O)[C@H](O)C(C)(C)C5CC[C@]43C)[C@H]12 (some centres undefined) | -9.16% | inactive | inactive | –
CCNC(=O)[C@@H]1CCCN1C(=O)[C@H](CCCN=C(N)N)NC(=O)[C@H](CC(C)C)NC(=O)[C@@H](C)NC(=O)[C@H](Cc1ccc(O)cc1)NC(=O)[C@H](CO)NC(=O)[C@H](Cc1c[nH]c2ccccc12)NC(=O)[C@H](Cc1cnc[nH]1)NC(=O)[C@@H]1CCC(=O)N1 | -6.33% | inactive | inactive | –
CC(=O)OC[C@]12[C@H](OC(C)=O)[C@H](OC(=O)c3ccccc3)[C@@H]3[C@@H](OC(C)=O)[C@]1(OC3(C)C)[C@H](C)C[C@H](OC(=O)c1ccccc1)[C@@H]2OC(=O)c1ccccc1 | -31.3% | inactive | inactive | –
N#Cc1ccc2ncnc(NCCc3ccccc3)c2c1 | -3.57% | inactive | inactive | –
CCc1cccc(CC)c1-n1c(C=C(C)C)c(C(=O)N2CCNCC2)cc(-c2nc(-c3ccc(C(F)(F)F)cc3)cs2)c1=O | 26.3% | inactive | inactive | –
Cc1ccc2c(n1)Oc1ccc(C(C)C(=O)OCC(=O)N(C)C)cc1C2 (centres undefined) | -12.6% and -10.9% | inactive | inactive | –
CC1CC2OC3(OC2C(C)(C)O)C1C1(C)CCC24CC25CCC(O[C@@H]2OC[C@@H](O)[C@H](O)[C@H]2O)C(C)(C)C5CC=C4C1(C)C3O (some centres undefined) | -18.8% | inactive | inactive | –
O=C(O)CCc1cccc(O)c1O[C@@H]1O[C@H](CO)[C@@H](O)[C@H](O)[C@H]1O | 0% | inactive | inactive | –
CC1CCCC[C@H]2C(=O)C=C[C@H](O)[C@@H]2CC(=O)O1 (some centres undefined) | – | inactive | inactive | 23.9 µM (active)
CC(=O)OC1C(O)/C(C)=C\C2C(OC(=O)c3ccccc3)C(C)CC2(OC(C)=O)C(OC(C)=O)C(C)/C=C/C(C)(C)C1OC(C)=O (centres undefined) | -20.5% | inactive | inactive | –
C[C@]1(O)CC[C@@H]2C(C(=O)O)=CO[C@@H](O[C@@H]3O[C@H](CO)[C@@H](O)[C@H](O)[C@H]3O)[C@@H]21 | -11.5% | inactive | inactive | –
COC(=O)c1cc(OC)cc(OC)c1C(=O)c1c(OC)cc2c(c1O)C1CCC(O)C(C)(O2)O1 (centres undefined) | 25.2% | inactive | inactive | –
